# Experimental data from PubChem BioAssay (NCATS).
# Inconclusive results are not listed. Active and inactive are the calls of the source. Calls follow the shape of the dose curve; as a rule, active = well fitted curve in the direction sought with a large enough effect; inconclusive = small, poorly fitted or top-dose-only effect, or another doubt; inactive = no such curve, though single readings can be large or run the other way.
# Assay: qHTS Assay for Identifying Gametocytocidal Compounds (AID 743244);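 also: actives lower the fluorescent signal which means gametocytes are killed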
# Details: P. falciparum 3D7 stage III-V gametocytes, alamarBlue, 72 h; max response: active compounds read low
# Method in brief: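 Fluorescence at Ex 525/Em 598 nm, recorded 24 h after alamarBlue addition, reports residual metabolic activity of 3D7 gametocytes (stages III–V) following 72 h compound exposure at 37 °C, 5% CO2.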
# % is scaled to controls: 0 for no effect and ±100 for the full control effect.
row,Structure (SMILES),max response
1,NC(=S)NS(=O)(=O)c1ccc(N)cc1,5.02% (inactive)
2,CN1CCN(C(c2ccccc2)c2ccc(Cl)cc2)CC1 (stereo not given),1.98% (inactive)
3,CCC[C@@H]1C[C@@H](C(=O)N[C@@H]([C@H]2O[C@H](SC)[C@H](O)[C@@H](O)[C@H]2O)[C@H](C)Cl)N(C)C1,-8.48% (inactive)
4,CCCCC(O)c1ccccc1 (stereo not given),-2.26% (inactive)
5,CO/N=C(\C(=O)N[C@@H]1C(=O)N2C(C(=O)O)=CCS[C@H]12)c1csc(N)n1,5.71% (inactive)
